Experimental data from PubChem BioAssay (NCI).
Compounds without any hit were thinned out: in the full panel of roughly 79,000, 15% have a hit. Active and inactive are the calls of the source. No stated cut-off is given here; in the data, active means growth inhibition above about 70%; inactive means the rest.

Assays:
[1] = NCI Yeast Anticancer Drug Screen. Data for the rad52 strain (AID 147);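 further: 0% = growth of vehicle-treated control cultures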; settings: S. cerevisiae rad52 mutant growth inhibition, hits give high values
Method in brief: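 Here a repair-compromised yeast strain receives each compound; its growth is then quantified and normalised to vehicle-only controls.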

[2] = NCI Yeast Anticancer Drug Screen. Data for the wt1 strain (AID 149);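 further: 0% = growth of vehicle-treated wt1 cultures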; settings: S. cerevisiae wt1 strain (SPY 50644) growth inhibition, hits give high values
Method in brief: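 Growth inhibition read against vehicle controls after compound exposure of the wt1 yeast strain.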

[3] = NCI Yeast Anticancer Drug Screen. Data for the rad50EPP+ strain (AID 151);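 further: 0% = growth of vehicle-treated control cultures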; settings: S. cerevisiae rad50 mutant strain, hits give high values
Method in brief: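 Read-out is yeast growth inhibition relative to vehicle; cells used were the rad50EPP+ strain.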

[4] = NCI Yeast Anticancer Drug Screen. Data for the rad50 strain (AID 155);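 further: 0% = growth of vehicle-only cultures of the same strain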; settings: S. cerevisiae rad50 strain growth inhibition, hits give high values
Method in brief: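 Readout: growth inhibition relative to vehicle-treated cultures. Compound exposure was carried out in a genetically defined yeast strain deficient in DNA damage repair.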

[5] = NCI Yeast Anticancer Drug Screen. Data for the mec2-1 strain (AID 157); settings: S. cerevisiae mec2-1 strain, hits give high values
Method in brief: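 Using mec2-1 yeast: add compound, measure growth, express inhibition versus vehicle-treated cultures.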

[6] = NCI Yeast Anticancer Drug Screen. Data for the rad14 strain (AID 159);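 further: 0% = growth of vehicle-treated control cultures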; settings: S. cerevisiae rad14 strain growth inhibition, hits give high values
Method in brief: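 Growth inhibition vs vehicle controls; genetically altered yeast strain (DNA damage repair defect) treated with test compounds.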

[7] = NCI Yeast Anticancer Drug Screen. Data for the sgs1 mgt1 strain (AID 161);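 further: 0% = growth of cultures given vehicle only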; settings: S. cerevisiae sgs1 mgt1 strain, hits give high values
Method in brief: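 Yeast cells carrying a defined DNA-repair defect were exposed to test compounds. Growth inhibition was measured relative to vehicle-treated controls.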

[8] = NCI Yeast Anticancer Drug Screen. Data for the CLN2oe strain (AID 163);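 further: 0% = growth of vehicle-only control cultures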; settings: S. cerevisiae CLN2oe strain, hits give high values
Method in brief: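 Whole-cell yeast growth assay. A strain engineered for altered cell-cycle control received compound, and inhibition relative to vehicle-treated cultures was recorded.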

[9] = NCI Yeast Anticancer Drug Screen. Data for the cln2 rad14 strain (AID 165);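 further: 0% = growth equal to vehicle treated cultures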; settings: S. cerevisiae cln2 rad14 strain, hits give high values
Method in brief: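 Yeast strain cln2 rad14, bearing defects in cell cycle control and DNA repair, serves as the test system; values reflect growth inhibition compared with vehicle.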

[10] = NCI Yeast Anticancer Drug Screen. Data for the bub3 strain (AID 167); settings: S. cerevisiae bub3 mutant strain, hits give high values
Method in brief: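 Readout: yeast growth inhibition, expressed relative to vehicle-only wells. The test organism is a mutant strain from a panel with lesions in DNA repair or checkpoint genes.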

[11] = NCI Yeast Anticancer Drug Screen. Data for the wt2 strain (AID 169);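 further: 0% = growth of vehicle-treated yeast cultures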; settings: S. cerevisiae wt2 strain growth inhibition, hits give high values
Method in brief: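 Treated yeast vs. vehicle-treated yeast: growth inhibition determined.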

[12] = NCI Yeast Anticancer Drug Screen. Data for the mlh1 strain (AID 171);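 further: 0% = growth of vehicle-treated control cultures of the same strain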; settings: S. cerevisiae mlh1 strain growth inhibition, hits give high values
Method in brief: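 A yeast strain with a defined genetic lesion serves as the test organism. Cultures receive compound or vehicle, and growth is measured.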

[13] = NCI Yeast Anticancer Drug Screen. Data for the sgs1 strain (AID 173);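 further: 0% = growth of vehicle-only control cultures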; settings: S. cerevisiae sgs1 mutant, hits give high values
Method in brief: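 A genetically defined yeast mutant is incubated with the test compound, and its growth is compared to that of the same strain given vehicle.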

[14] = NCI Yeast Anticancer Drug Screen. Data for the mlh1 rad18 strain (AID 175); settings: S. cerevisiae mlh1 rad18 strain growth inhibition, hits give high values
Method in brief: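 Steps: expose repair-defective yeast to compound; measure growth; express inhibition against vehicle-treated controls.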

[15] = NCI Yeast Anticancer Drug Screen. Data for the rad18 strain (AID 177); settings: S. cerevisiae rad18 mutant growth inhibition, hits give high values
Method in brief: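 Measured value is growth inhibition of a yeast strain bearing a DNA repair alteration, referenced to vehicle-treated cells.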

[16] = at 5.0 µM (retest, dose inferred, filed as 0.5)
[17] = at 50.0 µM (retest, dose inferred, filed as 5.0)

Measured: growth inhibition

CCOC(=O)Nc1ccc2c(c1)Cc1ccccc1-2
inactive: [1]; at 1.2 µM -11% | [1]; at 3.7 µM -10% | [1]; at 11.0 µM -7% | [1]; at 33.0 µM -5% | [1]; at 100.0 µM -5% | [2]; at 1.2 µM -2% | [2]; at 3.7 µM 5% | [2]; at 11.0 µM 11% | [2]; at 33.0 µM 7% | [2]; at 100.0 µM 10% | [3]; at 1.2 µM -6% | [3]; at 3.7 µM -13% | [3]; at 11.0 µM 15% | [3]; at 33.0 µM 21% | [3]; at 100.0 µM 21% | [4]; at 1.2 µM -15% | [4]; at 3.7 µM -14% | [4]; [16] 4% | [4]; at 11.0 µM -23% | [4]; at 33.0 µM -22% | [4]; [17] 2% | [4]; at 50.0 µM -9.4% | [4]; at 100.0 µM -9% | [5]; at 1.2 µM -4% | [5]; at 3.7 µM -4% | [5]; [16] 1% | [5]; at 11.0 µM -6% | [5]; at 33.0 µM -5% | [5]; [17] 12% | [5]; at 50.0 µM -5.5% | [5]; at 100.0 µM -2% | [6]; at 1.2 µM 0% | [6]; at 3.7 µM -8% | [6]; at 11.0 µM 1% | [6]; at 33.0 µM 1% | [6]; at 100.0 µM 3% | [7]; [16] 4% | [7]; [17] 8% | [7]; at 50.0 µM 5.6% | [8]; at 1.2 µM -9% | [8]; at 3.7 µM -12% | [8]; at 11.0 µM -13% | [8]; at 33.0 µM -12% | [8]; at 100.0 µM -7% | [9]; [16] -8% | [9]; [17] -3% | [9]; at 50.0 µM -19% | [10]; at 1.2 µM 35% | [10]; at 3.7 µM 28% | [10]; [16] 49% | [10]; at 11.0 µM 21% | [10]; at 33.0 µM 21% | [10]; at 100.0 µM 26% | [11]; at 1.2 µM 5% | [11]; at 3.7 µM 9% | [11]; at 11.0 µM 14% | [11]; at 33.0 µM 19% | [11]; at 100.0 µM 14% | [12]; at 1.2 µM -14% | [12]; at 3.7 µM -8% | [12]; at 11.0 µM -7% | [12]; at 33.0 µM -7% | [12]; at 100.0 µM -5% | [13]; at 1.2 µM -18% | [13]; at 3.7 µM -12% | [13]; at 11.0 µM -4% | [13]; at 33.0 µM 3% | [13]; at 100.0 µM 0% | [14]; [16] -11% | [14]; [17] -25% | [14]; at 50.0 µM 16.4%
active: [10]; [17] 88% | [10]; at 50.0 µM 87.2%

Cc1ccccc1NC(=O)Cc1csc(N/N=C2\NC(=O)/C(=C/c3cccc([N+](=O)[O-])c3)S2)n1
active: [7]; at 50.0 µM 79% | [13]; at 100.0 µM 70%
inactive: [1]; at 1.2 µM 2% | [1]; at 3.7 µM 5% | [1]; at 11.0 µM 13% | [1]; at 33.0 µM 24% | [1]; at 100.0 µM 49% | [2]; at 1.2 µM 3% | [2]; at 3.7 µM 6% | [2]; at 11.0 µM 4% | [2]; at 33.0 µM 11% | [2]; at 100.0 µM 26% | [3]; at 1.2 µM 4% | [3]; at 3.7 µM 9% | [3]; at 11.0 µM 15% | [3]; at 33.0 µM 39% | [3]; at 100.0 µM 51% | [4]; at 1.2 µM -4% | [4]; at 3.7 µM -11% | [4]; [16] 8% | [4]; at 11.0 µM -6% | [4]; at 33.0 µM 24% | [4]; [17] 10% | [4]; at 50.0 µM 64.1% | [4]; at 100.0 µM 50% | [5]; at 1.2 µM 4% | [5]; at 3.7 µM 2% | [5]; [16] 8% | [5]; at 11.0 µM 5% | [5]; at 33.0 µM 12% | [5]; [17] 13% | [5]; at 50.0 µM 32.1% | [5]; at 100.0 µM 23% | [6]; at 1.2 µM 4% | [6]; at 3.7 µM 2% | [6]; at 11.0 µM 8% | [6]; at 33.0 µM 16% | [6]; at 100.0 µM 22% | [7]; [16] -1% | [7]; [17] 22% | [8]; at 1.2 µM 0% | [8]; at 3.7 µM 0% | [8]; at 11.0 µM -4% | [8]; at 33.0 µM 1% | [8]; at 100.0 µM 17% | [9]; [16] -16% | [9]; [17] 28% | [9]; at 50.0 µM 21.6% | [10]; at 1.2 µM -1% | [10]; at 3.7 µM -1% | [10]; [16] -25% | [10]; at 11.0 µM 0% | [10]; at 33.0 µM 15% | [10]; [17] 69% | [10]; at 50.0 µM 66.2% | [10]; at 100.0 µM 32% | [11]; at 1.2 µM 2% | [11]; at 3.7 µM 3% | [11]; at 11.0 µM 5% | [11]; at 33.0 µM 17% | [11]; at 100.0 µM 46% | [12]; at 1.2 µM 1% | [12]; at 3.7 µM 4% | [12]; at 11.0 µM 6% | [12]; at 33.0 µM 20% | [12]; at 100.0 µM 51% | [13]; at 1.2 µM 5% | [13]; at 3.7 µM 6% | [13]; at 11.0 µM 8% | [13]; at 33.0 µM 40% | [14]; [16] 13% | [14]; [17] 42% | [14]; at 50.0 µM 60.5% | [15]; at 1.2 µM -2% | [15]; at 3.7 µM -3% | [15]; at 11.0 µM 6% | [15]; at 33.0 µM 32% | [15]; at 100.0 µM 59%

COc1ccc(S(=O)(=O)N/N=C\c2cc([N+](=O)[O-])cc(I)c2O)c(OC)c1OC
active: [1]; at 100.0 µM 94% | [4]; [17] 72% | [4]; at 50.0 µM 92.9% | [4]; at 100.0 µM 95% | [5]; [17] 76% | [5]; at 50.0 µM 73%
inactive: [1]; at 1.2 µM 0% | [1]; at 3.7 µM 9% | [1]; at 11.0 µM 20% | [1]; at 33.0 µM 42% | [2]; at 1.2 µM -7% | [2]; at 3.7 µM -8% | [2]; at 11.0 µM -8% | [2]; at 33.0 µM 9% | [2]; at 100.0 µM 49% | [3]; at 1.2 µM -5% | [3]; at 3.7 µM -6% | [3]; at 11.0 µM -5% | [3]; at 33.0 µM 17% | [3]; at 100.0 µM 63% | [4]; at 1.2 µM -7% | [4]; at 3.7 µM -7% | [4]; [16] 10% | [4]; at 11.0 µM 23% | [4]; at 33.0 µM 64% | [5]; at 1.2 µM -2% | [5]; at 3.7 µM -6% | [5]; [16] 14% | [5]; at 11.0 µM -7% | [5]; at 33.0 µM 15%
